An excerpt weighted towards active compounds, which were near 3.2% of everything screened.
LmPK inhibitor: LmPK (Leishmania mexicana) enzyme inhibition | purified LmPK, Kinase-Glo ATP luminescence, 1 h | Potency, µM (highest dose often 57.5 µM), for inactives: top-dose activity change, negative = inhibition, actives largely listed as inhibitors | actives 0.37% (n = 290,000) | AID 1721
Target sequence (Q27686 whole entry, looked up): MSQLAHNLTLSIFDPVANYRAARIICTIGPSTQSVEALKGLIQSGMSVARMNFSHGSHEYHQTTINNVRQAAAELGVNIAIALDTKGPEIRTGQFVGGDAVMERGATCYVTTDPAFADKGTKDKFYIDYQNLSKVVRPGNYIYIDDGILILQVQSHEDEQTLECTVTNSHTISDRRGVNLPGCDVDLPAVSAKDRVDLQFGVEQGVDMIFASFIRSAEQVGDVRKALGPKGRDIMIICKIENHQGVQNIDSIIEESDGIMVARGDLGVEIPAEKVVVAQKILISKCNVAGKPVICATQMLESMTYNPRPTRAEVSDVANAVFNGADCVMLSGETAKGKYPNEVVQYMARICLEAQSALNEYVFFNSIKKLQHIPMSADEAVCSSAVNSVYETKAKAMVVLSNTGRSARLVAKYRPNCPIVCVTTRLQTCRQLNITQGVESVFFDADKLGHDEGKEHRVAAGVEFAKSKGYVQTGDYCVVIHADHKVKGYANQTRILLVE
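Purified LmPK (0.1 nM) with 0.5 mM PEP and 0.1 mM ADP in imidazole buffer pH 7.2 with MgCl2/KCl, 1 h at room temperature. ATP formed was read by luciferase luminescence and normalized to no-enzyme and uninhibited controls.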
Tb PYK inh: blocks Trypanosoma brucei pyruvate kinase; Q57TT1; AID 624173; actives 0.12% (n = 410,000); Potency, µM (doses to about 76.8 µM), inactives show at the highest dose activity, negative = inhibition, usual class: inhibitors; TbPYK enzyme, Kinase-Glo Plus ATP luminescence, 45 min; also: nearly all actives have a fitted effect of over 50% in size
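ADP (130 uM final) triggers the TbPYK reaction after compound addition; incubation is 45 min at room temperature. Kinase-Glo Plus is then added and luminescence imaged. Normalized data are fitted to concentration-effect curves.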
RE007 growth inh: less growth of the S. pombe RE007 Vpr strain; actives 0.21% (n = 360,000); S. pombe RE007 Vpr strain, BacTiter-Glo ATP luminescence, 24 h; Potency, µM (highest dose often 92.2 µM), for inactives: top-dose activity change, negative = less growth, hits mostly inhibitors; active = well fitted falling curve with a large enough effect; also: nearly all actives have a fitted effect of over 50% in size
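Fission yeast strain RE007, carrying one chromosomally integrated HIV-1 vpr copy, was seeded at OD 0.01 in PMG+AL medium with 23 nL pinned compound. After 24 h at 30 °C and 99% humidity, viability was read by BacTiter-Glo luminescence.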
AMA1 RON2 block: disrupts binding of P. falciparum AMA1 to RON2 | AlphaScreen AMA1-biotinylated RON2 peptide binding | Potency, µM (series often up to 58.2 µM), inactives show top-dose activity change, negative = inhibition, hits mostly inhibitors | actives 0.2% (n = 360,000) | AID 720542;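 also: 0% = vehicle wells and -100% = peptide control; nearly all actives have a fitted effect of over 45% in size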
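AMA1 (3D7) with his tag at 25 nM final met compounds first, then biotinylated RON2 peptide at 25 nM; detection used donor plus acceptor beads, 10 µg/mL apiece, read by AlphaScreen after 30 min at room temperature.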
Sm TGR inh: inhibitors of Schistosoma mansoni thioredoxin glutathione reductase | Potency, µM (titrated, usually from 114 µM), for inactives: at the highest dose activity change, negative = inhibition, usual class: inhibitors | actives 3% (n = 360,000) | Q962Y6 | purified TGR, DTNB reduction, TNB absorbance 405 nm; also: nearly all actives have a fitted effect of over 60% in size
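TGR 20 nM + NADPH 100 uM (dispensed conc.), cpd preinc 15 min RT; start with NADPH (500 uM addition) then DTNB (15 mM addition). Kinetic TNB absorbance, 405 nm filter. Four-parameter Hill fit across titration.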
* = called active by the depositor; ? = inconclusive; nt = no result shown; [ ] = remark or other dose. Unless noted, calls follow the shape of the dose curve; as a rule, active = well fitted curve in the direction sought with a large enough effect; inconclusive = small, poorly fitted or top-dose-only effect, or another doubt; inactive = no such curve, though single readings can be large; an effect the other way counts as inactive or inconclusive. Unless noted, % is scaled to controls: 0 for no effect and ±100 for the full control effect; potency is read from the fitted curve at half-maximal effect.

SMILES	LmPK inhibitor	Tb PYK inh	RE007 growth inh	AMA1 RON2 block	Sm TGR inh
Cc1ccc(-c2nnn(CC(=O)N(Cc3cccs3)C(C(=O)NC(C)(C)C)c3ccco3)n2)o1 (centres undefined)	5%	-1%	27%	5%	?
CCOC(=O)CCCCC(=O)c1[nH]c(=O)[nH]c1C[n+]1ccc(C)cc1	4%	-6%	-2%	?	35µM*
CCOC(=O)C1=C(C)NC(=O)NC1c1ccc(C)o1 (centres undefined)	4%	2%	0%	14%	-17%
CSCc1ccc(C(=O)N2CCCC(Nc3ccc4c(c3)OCCO4)C2)o1 (centres undefined)	3%	-14%	1%	-13%	28µM*
C/C(=N\NS(=O)(=O)c1ccc(Cl)c([N+](=O)[O-])c1)c1ccc(C)o1	-2%	2%	11%	-1%	6.3µM*
O=C(/C=C\c1ccc(-c2ccccc2)o1)c1ccccc1	-15%	-16%	6%	?	11µM*
COc1cc(C(CCN2CCCCC2)c2c(OC)cc(OC)c3c(-c4ccccc4)cc(=O)oc23)cc(OC)c1OC (centres undefined)	4%	-5%	-3%	-18%	45µM*
Cc1cc(/C(N)=N/OC(=O)c2ccc(Cl)cc2)no1	16µM*	-3%	-24%	-4%	8%
NC(=O)C1CCN(C2=C(NS(=O)(=O)c3ccc(Cl)cc3)C(=O)c3ccccc3C2=O)CC1	-17%	-2%	-1%	?	11µM*
CCc1cccc(NC(=O)C(NS(=O)(=O)c2ccc3nc(C)sc3c2)C(C)C)c1 (centres undefined)	nt	-1%	nt	nt	-3%
O=C(c1ccc(CS(=O)(=O)c2ccccc2)o1)N1CCN(c2ncccn2)CC1	1%	-4%	3%	-1%	28µM*
COc1cccc(C2C(C(=O)Nc3cccnc3)=C(C)Nc3nc(SCc4ccccc4)nn32)c1 (centres undefined)	nt	-8%	nt	nt	-1%
O=C(NCc1ccccc1)C(=O)NCC(c1ccc2c(c1)OCO2)N1CCOCC1 (centres undefined)	nt	-3%	nt	nt	-2%
COc1cc(-c2noc(C)c2C#CCO)cc(OC)c1OC	5%	-3%	7%	6%	32µM*
CC(=O)N1c2ccc(S(=O)(=O)Nc3ccc(Cl)cc3C)cc2CC1C (centres undefined)	nt	-2%	nt	nt	2%
Nc1cccc(Nc2ccccc2)c1	5%	2%	-4%	-5%	40µM*
CC(NNC(=O)c1ccccc1)c1ccccc1 (centres undefined)	nt	-7%	nt	nt	nt
O=c1c2c3c(sc2n(CCN2CCCCC2)c(=O)n1Cc1ccco1)CCCCC3	2%	-24%	5%	-3%	7%
O=C(O)CN1C(=O)/C(=C/c2ccc(N3CCCCC3)o2)SC1=S	4%	?	-11%	5%	2.8µM*
O=C(O)CCn1cnc2onc(-c3ccccc3Cl)c2c1=O	nt	7%	nt	nt	-9%
O=C(c1ccc2c(c1)CCN2S(=O)(=O)c1ccc(Cl)cc1)N1CCN(c2ccc(F)cc2)CC1	nt	2%	nt	nt	0%
CN(C)c1ccc(NC(=O)c2cccc(C(=O)Nc3ccc(N(C)C)cc3)n2)cc1	-24%	-13%	-13%	10µM*	-14%
COc1cc2c(cc1OC)C(c1ccccc1)N(C(=O)CCl)CC2 (centres undefined)	-1%	2%	9%	-12%	4µM*
Cc1ccc(Cl)cc1NC(=O)c1oc2ccc(S(=O)(=O)N(C)C3CCCCC3)cc2c1C	nt	-14%	nt	nt	1%
COc1ccccc1/C=C/C(=O)NNC(=O)c1cc(C)oc1C	nt	-4%	5%	93%	-5%

High-throughput results (PubChem BioAssay)
